These results are taken from PubChem BioAssay (NCATS).

Molecules are shown by their SMILES. Records with an inconclusive call do not appear. Calls of active or inactive are those of the source. Calls come from the whole dose curve; as a rule, active = well fitted inhibition curve with a large enough effect; inconclusive = small, poorly fitted or top-dose-only effect; inactive = flat fitted curve, though single readings scatter.
% is set by controls: 0 for no effect and ±100 for the full control effect; potency is the fitted concentration of half-maximal effect.

The subject of this assay is KB-3-1. The assay is described as follows: Cytotoxic Profiling of Annotated Libraries Using Quantitative High-Throughput Screening (AID 1296008). Note: nearly all actives have a fitted effect of over 60% in size. The note with it: Five cell lines viability, CellTiter-Glo ATP luminescence, 48-72 h; max response: active compounds read low. An excerpt:
Cell-based phenotypic screening is a commonly used approach to discover biological pathways, novel drug targets, chemical probes and high-quality hit-to-lead molecules. Many hits identified from high-throughput screening campaign are ruled out through a series of follow-up potency, selectivity/specificity, and cytotoxicity assays. Prioritization of molecules with little or no cytotoxicity for a more in-depth downstream evaluation influence the future direction of projects, so cytotoxicity profiling of the screening libraries at early stage is essential for increasing the likelihood of candidate success. […] For the annotated library, we also examined the primary targets and mechanistic pathways regularly associated with cell death. To our knowledge, this is the first study to use high-throughput screening to profile large libraries for cytotoxicity assessment in both normal and cancer cell lines. In summary, the results generated here constitutes a valuable resource for the scientific community and provides insight on identifying cytotoxic compounds with particular mechanisms of action, and prioritizing compounds with suitable cytotoxicity profile for further evaluation.
A pintool (Kalypsys) was used to transfer 23 nL of compound solution to the 1536-well assay plates. After 48 or 72 hr incubation at 37 degree Celsius, 5% CO2 and 95% humidity, 2.5 uL of CellTiter-Glo (Promega) was dispensed into each well using a dispenser (Aspect Automation, St. Paul, MN) with solenoid valves (Lee Valves, Westbrook CT). Plates were left at room temperature for 10 min before imaging the ATP-coupled luminescence using a ViewLux microplate imager (PerkinElmer, Waltham, MA).
(In general: ATP-based viability assays read luminescence as a measure of living cells.)
On to `CCCCCn1cc(C(=O)C2C(C)(C)C2(C)C)c2ccccc21`, for which the max response was 5.27% (inactive).
The same measure, in the same setting: next, `COc1cc(O)c2c(c1)/C=C/C[C@@H](O)[C@@H](O)C(=O)CCC[C@H](C)OC2=O`: 5.8% (inactive).
The same measure, in the same setting: under `COC1(C[S@@](=O)c2ccccc2)CCN(CCc2c[nH]c3ccc(F)cc23)CC1` stands 6.86% (inactive); under `COc1cc(N2CCN(C)CC2)ccc1N`, -1.04% (inactive).
The same measure, in the same setting: under `CCCCCn1cc(C(=O)c2cccc3ccccc23)c2ccccc21` stands -15.1% (inactive).
`COc1cccc(NCC(F)Cn2c3ccc(Br)cc3c3cc(Br)ccc32)c1` (stereo not given): the Potency was 18400 nM (active).
Consider `CNC(C)CC1CCCCC1` (stereo not given), for which the max response is -19.8% (inactive).
`CN(C)[C@@H]1C(=O)C(C(N)=O)=C(O)[C@@]2(O)C(=O)C3=C(O)c4c(O)ccc(Cl)c4[C@@](C)(O)C3C[C@@H]12` (stereo not given in full): the max response is -13.4% (inactive).
Consider `Cc1ccc(Cn2nc(C(=O)N[C@@H]3C(C)(C)[C@@H]4CC[C@@]3(C)C4)cc2-c2ccc(Cl)c(C)c2)cc1`, for which the max response was 0.44% (inactive).
As to `C=CCN1CCC2(C)c3cc(O)ccc3C[C@H]1[C@H]2C`, the max response is 1.41% (inactive).
Regarding `CC1=CC2(O)/C=C/C(C)(O)C(O)C(O)/C=C/C(=O)OC23C(=O)NC(CC(C)C)C3C1C` (stereo not given), the molecule was classed as inactive.
Regarding `CC1=CC2OC3CC(O)[C@](C)([C@@]2(C)C(O)C1=O)[C@]31CO1` (stereo not given in full), the Potency was 7310 nM (active).
In the case of `Cc1cccc(NC(=O)N[C@H]2CN(C)c3ccccc3C(c3ccccc3)=N2)c1`, the max response is 6.39% (inactive).
Same read-out and setting: next, `C[C@H]1CC[C@@H]2[C@@H](C)[C@H]3[C@H](C[C@H]4[C@@H]5CC=C6CC(O[C@@H]7O[C@H](CO)[C@@H](O)[C@H](O[C@@H]8O[C@H](CO)[C@@H](O)[C@H](O)[C@H]8O)[C@@H]7O[C@@H]7O[C@@H](C)[C@H](O)[C@@H](O)[C@H]7O)CC[C@]6(C)[C@H]5CC[C@]34C)N2C1` (stereo not given in full): 2.33% (inactive); `c1cncc(OC[C@@H]2CCN2)c1`: -3.57% (inactive); `Cc1[nH]c2ccc(Cl)cc2c1CCN(C)C`: 3.8% (inactive).
Same read-out and setting: next, `CN1C(=O)[C@]23CC4C(C)(C)[C@@]5(C[C@@]41CN2CC[C@@]3(C)O)C(=O)Nc1c5ccc2c1OC=CC(C)(C)O2` (stereo not given in full): 1.88% (inactive); `CN1CN(c2ccccc2)C2(CCN(CCCC(=O)c3ccc(F)cc3)CC2)C1=O`: -4.39% (inactive).
For `CC(C)(C)[C@]1(O)C[C@@H]2OC(=O)C[C@@]23C(=O)O[C@@H]2OC(=O)[C@@H](O)[C@]213`, the max response was -3.84% (inactive).
Still for that read-out and setting: under `CCOP(=S)(OCC)SCSc1ccc(Cl)cc1` stands -9.26% (inactive).
On to `N#CC(O[C@@H]1O[C@H](CO)[C@@H](O)[C@H](O)[C@H]1O)c1ccccc1` (stereo not given in full), for which the max response is 0.785% (inactive).
Take `CN1C(=O)C(Cc2ccc3ccccc3c2)N=C(c2ccc(O)cc2)c2cc(Cl)ccc21` (stereo not given): the max response is -24.1% (inactive).
With `COCC(C(=O)OC1CC2CCC(C1)N2C)c1ccccc1` (stereo not given), the outcome was inactive.
Consider `COc1ccc(C23CCC(=O)C=C2N(C)CC3)cc1OC` (stereo not given), for which the max response was -13% (inactive).
On the same count and under the same terms, under `CCOP(=O)(OCC)Oc1ccc2c(C)cc(=O)oc2c1` stands -1.13% (inactive).
Take `Oc1ccc2c3c1O[C@H]1c4[nH]c5c(N=C=S)cccc5c4C[C@@]4(O)[C@@H](C2)N(CC2CC2)CC[C@]314`: the max response was -18.9% (inactive).
In the case of `NCCCCCNC1(c2ccccc2)CCCCC1`, the max response is -2.11% (inactive).
For the molecule `C[C@@H]1C[C@@H](O)[C@]2(O)O[C@@H]3C[C@@]4(C=O)C(CC[C@@H]5C4CC[C@]4(C)[C@@](O)(C6=CC(=O)OC6)CC[C@]54O)C[C@H]3OC2O1` (stereo not given in full), the Potency is 2240 nM (active).
Turning to `NNC(=O)c1nn(Cc2ccc(Cl)cc2Cl)c2ccccc12`, the max response was -14.6% (inactive).
As for `CN1CCC2=C(C1)c1ccccc1Cc1ccccc12`, the max response is -19% (inactive).
Take `Clc1ccc([C@]23CNC[C@H]2C3)cc1Cl`: the max response is -2.06% (inactive).
For the molecule `CCC(=O)O[C@H]1[C@@H](N2CCCCC2)C[C@H]2[C@@H]3CC[C@H]4C[C@H](OC(C)=O)[C@@H](N5CCCCC5)C[C@]4(C)[C@H]3CC[C@@]21C`, the max response was -10.6% (inactive).
On the same count and under the same terms, next, `CCCCn1cc(C(=O)c2cccc3ccccc23)c2ccccc21`: -16.1% (inactive).
On the same count and under the same terms, under `CN(C)CCO` stands -9.6% (inactive).
Consider `C[C@H]1O[C@@H](O[C@H]2CC[C@]3(CO)C4CC[C@]5(C)[C@@H](C6=CC(=O)OC6)CC[C@]5(O)[C@@H]4CC[C@H]3C2)[C@H](O)[C@H](O)[C@@H]1O[C@@H]1O[C@H](CO)[C@@H](O)[C@H](O)[C@H]1O` (stereo not given in full), for which the Potency was 1930 nM (active).
Same read-out and setting: under `CC[C@H](O)[C@@H](C)[C@H]1O[C@@H]1C[C@H](C)/C=C/C=C(\C)[C@H]1OC(=O)C[C@H](O)CC[C@@](C)(O)[C@@H](OC(C)=O)/C=C/[C@@H]1C` stands 5.2 nM (active).
On to `CN1CC[C@@]23CCCC[C@@H]2[C@@H]1Cc1ccc(O)cc13`, for which the max response was -20.8% (inactive).
With `CCC1C2CC3C4N(C)c5ccccc5C45CC(C2C5O)N3C1O` (stereo not given), the max response is 6.75% (inactive).
Consider `CN[C@]1(c2ccccc2Cl)CCCCC1=O`, for which the max response was -15.2% (inactive).
As for `CCOC(=O)C1(c2ccccc2)CCCN(C)CC1` (stereo not given), the max response was -5.26% (inactive).
